Consider 172 sequences from PMC6212790, “How bacterial xenogeneic silencer rok distinguishes foreign from self DNA in its resident genome”.

Over roughly 33,000 sequences, “e-score” has its median near -0.037; the highest 2% begin near 0.34. This is one part of a sample in which the highest values are shown more often than they occur.

For the assay, the target named is T1, GST-Rok (full length) (Bacillus subtilis subsp. subtilis str. …, UniProt O34857 1-191).
T1 sequence: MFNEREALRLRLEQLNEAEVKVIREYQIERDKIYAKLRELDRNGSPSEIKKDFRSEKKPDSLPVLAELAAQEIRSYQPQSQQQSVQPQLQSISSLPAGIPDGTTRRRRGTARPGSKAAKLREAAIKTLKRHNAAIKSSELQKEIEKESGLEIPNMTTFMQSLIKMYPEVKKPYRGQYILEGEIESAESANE
The assay can be described thus: protein binding microarray; Rok is a gene silencer of Bacillus subtilis; high values mean tight binding. Particulars: protein: recombinant; tags: GST (pTH5325, pDEST15-Magic modified); dsDNA, one strand shown. In outline:
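Every oligonucleotide joins a 25-mer constant primer to a 35-mer variable part drawn from a de Bruijn sequence of order 10, so each non-palindromic 8-mer appears at least 32 times and each palindromic 8-mer 16 times. The preference for every 8-mer is reported as a unitless, rank-based enrichment score (E-score). This score spans 0.5 for the most favored 8-mer to −0.5 for the most disfavored.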
As for AAGGGTTA, the binding signal turned out to be -0.101 E-score.

On to AACTACTC, for which the binding signal came out at 0.381 E-score. For CCTCGATA, the binding signal was -0.188 E-score. In the case of ACTATACT, the binding signal was 0.26 E-score.

Regarding CACATCTC, the binding signal came out at 0.0106 E-score. As for ACTATAAC, the binding signal is 0.214 E-score. Next, GGGATTGA: -0.112 E-score; AAGTCCCG: -0.14 E-score. With AAACTATT, the binding signal came out at 0.458 E-score. With CGTACAAA, the binding signal came out at 0.194 E-score. Next, ATTAAGTA: 0.347 E-score. Turning to ATGGTTAC, the binding signal was -0.167 E-score. As to CTGCCCAC, the binding signal was -0.168 E-score. On to CCGCTAGG, for which the binding signal was -0.19 E-score. Take ATCTCTAA: the binding signal came to 0.0544 E-score. AGTAAATA: the binding signal is 0.387 E-score. With AGCGGTAT, the binding signal came to 0.321 E-score. Next, ATTCTACC: 0.442 E-score; CGTTCCTC: -0.0344 E-score. Next, ATACATAA: 0.316 E-score. For the sequence CTATATAG, the binding signal came to 0.402 E-score. On to GCTTTCTA, for which the binding signal was 0.224 E-score. In the case of CTAAGCCA it was 0.0287 E-score; in that of GATCGATA, 0.269 E-score. In the case of AATATTCT it was 0.338 E-score.

Regarding ACCGGTGG, the binding signal is -0.196 E-score.

For ACGGAAAC, the binding signal stood at -0.0398 E-score.

Take ACATTGGT: the binding signal amounted to 0.186 E-score. In the case of CCTGAGCA it was -0.194 E-score. Next, TGTAGTAA: 0.349 E-score; CATGGAGA: 0.0828 E-score.

As to AATATATC, the binding signal is 0.412 E-score. Next, ATAATGTC: 0.175 E-score; ATTGAAGA: 0.204 E-score. In the case of CATTGACA it was 0.0572 E-score; in that of ACACTAGT, 0.32 E-score; in that of AACTAGAC, 0.103 E-score.

With CTCTCACA, the binding signal was -0.156 E-score.

ATTATGTA: the binding signal was found to be 0.358 E-score. For the sequence CACTAATA, the binding signal was 0.277 E-score.

Take AAATTATA: the binding signal came out at 0.413 E-score. For the sequence AAGCAAAA, the binding signal was 0.0376 E-score. In the case of ATGTTATA it was 0.35 E-score; in that of AACTTAAG, 0.0622 E-score; in that of GTCATCTA, 0.113 E-score.

As to GAGGTAGA, the binding signal is 0.296 E-score. Consider GACTAGGA, for which the binding signal was determined as -0.00844 E-score.

AGGAAGTA: the binding signal amounted to 0.0966 E-score. In the case of ATAGTTGG it was 0.0271 E-score. Take AAATTATT: the binding signal came out at 0.296 E-score. Regarding ATACCATC, the binding signal was determined as 0.198 E-score. On to AATAGATA, for which the binding signal worked out at 0.262 E-score. On to ACTACCAG, for which the binding signal turned out to be 0.238 E-score. As to AGTCAATA, the binding signal was 0.322 E-score. In the case of ATACTATG it was 0.271 E-score. Turning to TACCTATA, the binding signal was determined as 0.37 E-score. In the case of ATGGTACG, the binding signal was 0.183 E-score. As to GTCGTTTA, the binding signal was 0.0636 E-score. In the case of CTAGTAAA it was 0.328 E-score; in that of AACGGTCT, -0.0396 E-score; in that of GGAAATAC, 0.101 E-score. Take CTATATTC: the binding signal was 0.353 E-score. For TGAACCCA, the binding signal was determined as -0.0568 E-score. Next, ACTGGACG: 0.057 E-score. In the case of CTTGTTTC it was 0.0903 E-score; in that of CGAAACTC, -0.0462 E-score; in that of GAACCAGC, -0.148 E-score. Next, AAAACTCC: 0.0005 E-score; GACAATGA: -0.0569 E-score.

For ATAAACTG, the binding signal is 0.175 E-score. In the case of GGTAGAAC it was 0.374 E-score; in that of GTATACTA, 0.378 E-score. In the case of GTGACGTA it was 0.0931 E-score; in that of AATAGAAT, 0.329 E-score; in that of CGCAAGCC, -0.112 E-score. In the case of GTTTGTAA it was 0.172 E-score. As to TCTATAAA, the binding signal turned out to be 0.186 E-score. Next, CTAATTAA: 0.233 E-score; TATTAATA: 0.368 E-score. In the case of TACTATGA, the binding signal was 0.228 E-score. Regarding AGATTCAA, the binding signal worked out at 0.0974 E-score. Turning to CCAAATAG, the binding signal was -0.0889 E-score. Take ATTTATGG: the binding signal is 0.218 E-score. In the case of GTATATTA, the binding signal was 0.391 E-score. With GTATACGA, the binding signal amounted to 0.179 E-score. In the case of GTCCGCAA it was -0.0703 E-score; in that of ATACTTAA, 0.0668 E-score. For CGCCAGTA, the binding signal was found to be -0.111 E-score.

Take ATAAACTC: the binding signal is 0.15 E-score. As to TACGAGAA, the binding signal is 0.113 E-score. With CTATGATA, the binding signal amounted to 0.172 E-score. In the case of GTTAAGTA it was 0.191 E-score; in that of AACTTCAC, -0.0432 E-score. Consider AGTATACA, for which the binding signal was determined as 0.271 E-score. In the case of ACAAAATC it was -0.0365 E-score; in that of AGTTAGGG, -0.0305 E-score; in that of GATAATAA, 0.369 E-score. In the case of GCTGTAGA it was 0.0153 E-score; in that of GTGGCAAC, -0.17 E-score; in that of CAACTAGA, 0.247 E-score.

For the sequence CCTGGCGA, the binding signal was -0.199 E-score. Next, CATGTAGA: 0.374 E-score; CCCGGCCG: -0.162 E-score; AAGTAATA: 0.275 E-score.

Regarding CTCTAGCA, the binding signal amounted to -0.115 E-score. In the case of AATCAATG, the binding signal was 0.0424 E-score. In the case of CAGTGGTA it was 0.258 E-score; in that of CCAATTGC, 0.145 E-score. Next, CCATGTAC: 0.193 E-score.

AAAACTCT: the binding signal worked out at 0.171 E-score.

With GCCGATGA, the binding signal stood at -0.108 E-score. Next, TATAGAAA: 0.363 E-score; TATAGATA: 0.384 E-score.

Turning to CGACGTAC, the binding signal is -0.0209 E-score.

With CGCCTATA, the binding signal is 0.00134 E-score. For CGTATTTA, the binding signal came out at 0.261 E-score. As to ATTTGGGA, the binding signal turned out to be -0.131 E-score.

ACTACAAT: the binding signal stood at 0.344 E-score.

Regarding CGACAGCG, the binding signal came out at -0.036 E-score. In the case of GAGTTTCA it was -0.16 E-score. As to ATAGCGAG, the binding signal is -0.0541 E-score. In the case of GTTCTCAA it was 0.0738 E-score; in that of GCTACTAC, 0.198 E-score; in that of AATCATTA, 0.158 E-score. Next, AGAAAAAG: 0.0648 E-score; CGTAGGTA: 0.347 E-score. Next, GAAGTATA: 0.169 E-score; ATAGAATG: 0.181 E-score; GCAGTAGC: -0.0296 E-score.

With AGATAAGG, the binding signal is 0.0533 E-score. In the case of GAAATATA it was 0.283 E-score. Next, ATTGCCGG: -0.0899 E-score. Consider AGACTACT, for which the binding signal was 0.209 E-score. Turning to CTTTCTAC, the binding signal was found to be 0.444 E-score. As for GACTTTCA, the binding signal is -0.125 E-score.

On to GGTTGGTA, for which the binding signal was 0.109 E-score.

Take ACCGGCAA: the binding signal stood at -0.0643 E-score.

For the sequence AGTTATAT, the binding signal was 0.291 E-score. Take CACGGTAG: the binding signal was 0.264 E-score. On to ACTACAAC, for which the binding signal is 0.293 E-score. Take ACATAAGT: the binding signal worked out at 0.127 E-score.

For ATCTACAT, the binding signal came to 0.372 E-score. In the case of AATCTACC, the binding signal was 0.437 E-score. Regarding GACATACA, the binding signal was 0.0575 E-score. As to GTACAACA, the binding signal is 0.0355 E-score. With TTCCCCAA, the binding signal was -0.0604 E-score. On to CTATACAA, for which the binding signal is 0.296 E-score. Take CTACATGC: the binding signal is 0.308 E-score. In the case of ATCGAAAT, the binding signal was 0.357 E-score. For AAATAGAA, the binding signal turned out to be 0.368 E-score. Turning to GAACTCGC, the binding signal came to -0.0505 E-score. Regarding CAGGCATG, the binding signal is -0.176 E-score. In the case of TCCAGTCA it was -0.0213 E-score; in that of AACTAGCT, 0.317 E-score; in that of CACAAACA, 0.0611 E-score. In the case of ACTTACAG it was -0.0639 E-score; in that of AGGATGAT, -0.0933 E-score; in that of CGACTATA, 0.151 E-score. In the case of ACTTTTAT, the binding signal came to 0.355 E-score. As for CCTCCAAC, the binding signal came out at -0.135 E-score.

In the case of GCTTAGAA, the binding signal came to -0.0146 E-score. In the case of AATAAACG, the binding signal amounted to 0.0748 E-score. Next, CAGTTTCA: -0.0996 E-score; CTACTACC: 0.303 E-score; GGTAAAAA: 0.349 E-score.

With AGATATAT, the binding signal turned out to be 0.395 E-score. Next, CGGAAATC: 0.0575 E-score.

As to ACATTAAA, the binding signal is 0.108 E-score. Next, CATTATAA: 0.228 E-score; CGAGTTAG: 0.0866 E-score; CAAATTAC: 0.356 E-score.

Regarding ACTACTCT, the binding signal was determined as 0.184 E-score.
